Laboratory results from PubChem BioAssay (Tox21).
Records with an inconclusive call do not appear. Where a call stands in place of a potency, no number is given. More than one record can exist for a structure, and the calls need not agree. Activity calls are given as the source filed them. Unless noted, the call rests on the fitted dose curve; in most records, active means well fitted curve in the direction sought with a large enough effect in the repeat runs; inconclusive means weak or mixed curves; inactive means no such curve, though single readings can be large; an effect the other way counts as inactive or inconclusive.

Key:
[1] = qHTS assay to identify small molecule agonists of the vitamin D receptor (VDR) signaling pathway - cell viability counter screen (AID 743224); further: series mostly up to about 63 µM; nearly all actives have a fitted effect of over 50% in size
Procedure, shortened: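 Compounds were pin-transferred onto VDR-bla cells plated 4 h earlier; following 16 h incubation at 37C, cell viability was quantified by CellTiter-Glo luminescence after 30 min at room temperature.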

[2] = qHTS assay to identify small molecule antagonists of the vitamin D receptor (VDR) signaling pathway - cell viability counter screen (AID 743225); further: nearly all actives have a fitted effect of over 50% in size
Procedure, shortened: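 HEK293T VDR-bla; cpd + 1a,25-(OH)2D3 3 nM final, 16 h 37C/5% CO2; B/G FRET substrate 2 h RT; then CellTiter-Glo 30 min RT, luminescence.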

[3] = qHTS assay to identify small molecule agonists of the NFkB signaling pathway (AID 1159509; active means well fitted curve in the direction sought with a large enough effect in the signal ratio in the repeat runs, not every such curve was filed as active; the % refers to the signal ratio; further: series mostly up to about 61 µM)
Procedure, shortened: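 Agonist activity was read as beta-lactamase-driven FRET change (460 and 530 nm emission, 405 nm excitation) following 1.5 hr substrate loading at room temperature. Beforehand, ME-180 NFkB-bla reporter cells were treated with compounds for 5 hr at 37 C.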

[4] = qHTS assay to identify small molecule agonists of the NFkB signaling pathway - cell viability counter screen (AID 1159515; calls by dose curve; further: series mostly up to about 61 µM; nearly all actives have a fitted effect of over 55% in size)
Procedure, shortened: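 Parallel cytotoxicity counter screen in ME-180 cells carrying an NFkB-response-element beta-lactamase reporter, 2,000 cells/well. Compound exposure lasted 5 hr at 37 C, 5% CO2. Cell viability was quantified by CellTiter-Glo luminescence.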

[5] = qHTS assay to identify small molecule agonists of the endoplasmic reticulum stress response signaling pathway (AID 1159516; active means well fitted activation curve with a large enough effect in the signal ratio in the repeat runs, not every such curve was filed as active; the % refers to the signal ratio)
Procedure, shortened: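 Using a HeLa line with an ESRE-driven beta-lactamase gene, agonist activity was measured by FRET substrate fluorescence (460 and 530 nm emission) after cells were treated with compounds for 5 hr at 37 C and 5% CO2.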

[6] = qHTS assay to identify small molecule agonists of the endoplasmic reticulum stress response signaling pathway - cell viability counter screen (AID 1159517; calls by dose curve;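 further: HeLa cells carrying an ER stress response element beta-lactamase reporter; series mostly up to about 61 µM; nearly all actives have a fitted effect of over 50% in size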)
Procedure, shortened: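 In parallel with the ESRE reporter read, cytotoxicity was scored by CellTiter-Glo luminescence (30 min, room temperature) on HeLa ESRE-bla cells dosed for 5 hr.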

[7] = qHTS assay to identify small molecule antagonists of the retinoid-related orphan receptor gamma (ROR-gamma) signaling pathway - cell viability counter screen (AID 1159520); further: nearly all actives have a fitted effect of over 50% in size
Procedure, shortened: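 Tet-on ROR gamma CHO cells were given compounds for 2 hr, then doxycycline hyclate at 1 uM final, and incubated 16 hr at 37 C. Viability was measured as ATP content by CellTiter-Glo luminescence.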

[8] = biological target: Nuclear receptor ROR-gamma (Homo sapiens) (UniProt P51449); assay: qHTS assay to identify small molecule antagonists of the retinoid-related orphan receptor gamma (ROR-gamma) signaling pathway (AID 1159521; further: nearly all actives have a fitted effect of over 50% in size; further: potency means the concentration at half of the fitted maximal effect;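 on activity change, negative = inhibition: CHO cells with doxycycline inducible ROR-gamma driving an RORE luciferase reporter; top concentration of the series differs between compounds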)
Procedure, shortened: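 Cells were plated, rested 4 h at 37 C, exposed to compounds for 2 h, then given 1 uM final doxycycline hyclate to induce RORγ expression. After 16 h, ONE-Glo luminescence from the ROR response element reporter was measured.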

[9] = qHTS assay to identify small molecule agonists of the AP-1 signaling pathway - cell viability counter screen (AID 1159525; calls by dose curve; further: nearly all actives have a fitted effect of over 55% in size)
Procedure, shortened: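 Same-well cytotoxicity counter screen of the Tox21 10K library in ME-180 cells. The readout is ATP-dependent luminescence after 5 h compound treatment. Data are normalised to DMSO and tetra n-octyl ammonium bromide controls.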

[10] = qHTS assay to identify small molecule agonists of the AP-1 signaling pathway (AID 1159526; calls by dose curve)

SMILES | Potency [1] | Potency [2] | outcome [3] | outcome [4] | outcome [5] | Potency [6] | Potency [7] | Potency [8] | Potency [9] | outcome [10] | activity, negative = cytotoxicity [7] | activity change, negative = inhibition [8] | viability change, negative = cytotoxic [9] | activation [10]
CN(C)CCc1c[nH]c2cccc(OP(=O)(O)O)c12 | inactive | inactive | inactive | inactive | inactive | inactive | inactive | inactive | inactive | inactive |  |  |  | 
Cc1cc(OC(=O)N(C)C)nn1C(=O)N(C)C | inactive | inactive | inactive | inactive | inactive | inactive | inactive | inactive | inactive | inactive |  |  |  | 
Cn1c(CCCC(=O)O)nc2cc(N(CCCl)CCCl)ccc21 | inactive | inactive | inactive | inactive | inactive | inactive | inactive | inactive | inactive | inactive |  |  |  | 
C=C(C)[C@H]1CN[C@H](C(=O)O)[C@H]1CC(=O)O | inactive | inactive | inactive | inactive | inactive | inactive | inactive | inactive | inactive | inactive |  |  |  | 
O=C(O)C(Br)(Br)Br | inactive | inactive | inactive | inactive | inactive | inactive | inactive | inactive | inactive | inactive |  |  |  | 
CS(=O)(=O)Cl | inactive | inactive | inactive | inactive | inactive | inactive | inactive | inactive | inactive | inactive |  |  |  | 
Oc1ccc2c3c1O[C@H]1[C@@H](O)C=C[C@H]4[C@@H](C2)NCC[C@@]341 | inactive | inactive | inactive | inactive | inactive | inactive | inactive | inactive | inactive | inactive |  |  |  | 
OP(O)c1ccccc1 | inactive | inactive | inactive | inactive | inactive | inactive | inactive | inactive | inactive | inactive |  |  |  | 
O=C(Cl)/C=C/C(=O)Cl | inactive | inactive | inactive | inactive | inactive | inactive | inactive | inactive | inactive | inactive |  |  |  | 
CCOC1Oc2ccc(OS(C)(=O)=O)cc2C1(C)C (stereo not given) | inactive | inactive | inactive | inactive | inactive | inactive | inactive | inactive | inactive | inactive |  |  |  | 
N#CN | inactive | inactive | inactive | inactive | inactive | inactive | inactive | inactive | inactive | inactive |  |  |  | 
ClCOCCl | inactive | inactive | inactive | inactive | inactive | inactive | inactive | inactive | inactive | inactive |  |  |  | 
CC(=O)OCC1=C(C(=O)O)N2C(=O)[C@@H](N)[C@H]2SC1 | inactive | inactive | inactive | inactive | inactive | inactive |  |  |  |  | 5.7% [at 19 µM] (inactive) | 30.2% [at 19 µM] (inactive) | -1.2% [at 15.8 µM] (inactive) | 4.04% [at 15.8 µM] (inactive)
CC[C@H](O)C(C[C@H](C)N(C)C)(c1ccccc1)c1ccccc1 | inactive | inactive | inactive | inactive | inactive | inactive | inactive | inactive | inactive | inactive |  |  |  | 
C=C1CC[C@@]2(O)[C@H]3Cc4ccc(O)c5c4[C@@]2(CCN3CC2CC2)[C@H]1O5 | inactive | inactive | inactive | inactive | inactive | inactive | inactive | inactive | inactive | inactive |  |  |  | 
Cc1ccc(Cl)c(O)c1 | inactive | inactive | inactive | inactive | inactive | inactive | inactive | inactive | inactive | inactive |  |  |  | 
O=C(CCl)NCO | inactive | inactive | inactive | inactive | inactive | inactive | inactive | inactive | inactive | inactive |  |  |  | 
Cc1ccc2cc(C)ccc2c1 | inactive | inactive | inactive | inactive | inactive | inactive | inactive | inactive | inactive | inactive |  |  |  | 
COP(=O)(O)OC | inactive | inactive | inactive | inactive | inactive | inactive | inactive | inactive | inactive | inactive |  |  |  | 
NC1(c2ccccc2)CCCCC1 | inactive | inactive | inactive | inactive | inactive | inactive | inactive | inactive | inactive | inactive |  |  |  | 
CCCC[N+](=O)[O-] | inactive | inactive | inactive | inactive | inactive | inactive | inactive | inactive | inactive | inactive |  |  |  | 
ClCCN1CCCC1 | inactive | inactive | inactive | inactive | inactive | inactive | inactive | inactive | inactive | inactive |  |  |  | 
C[C@@H](N)[C@@H](O)c1ccccc1 | inactive | inactive | inactive | inactive | inactive | inactive | inactive | inactive | inactive | inactive |  |  |  | 
O=C(Cl)OCc1ccccc1 | inactive | inactive | inactive | inactive | inactive | inactive | inactive | inactive | inactive | inactive |  |  |  | 
N=C(N)[Se] | inactive | inactive | inactive | inactive | inactive | inactive | inactive | inactive | inactive | inactive |  |  |  | 
Nc1c(Cl)c(F)nc(OCC(=O)O)c1Cl | inactive | inactive | inactive | inactive | inactive | inactive | inactive | inactive | inactive | inactive |  |  |  | 

SMILES | Potency [1] | Potency [2] | outcome [3] | outcome [4] | outcome [5] | Potency [6] | Potency [7] | Potency [8] | Potency [9] | outcome [10] | activity, negative = cytotoxicity [7] | activity change, negative = inhibition [8] | viability change, negative = cytotoxic [9] | activation [10]
CC(=NC#N)N(C)Cc1ccc(Cl)nc1 | inactive | inactive | inactive | inactive | inactive | inactive | inactive | inactive | inactive | inactive |  |  |  | 
CCC1(c2ccccc2)C(=O)N(COC)C(=O)N(COC)C1=O | inactive | inactive | inactive | inactive | inactive | inactive | inactive | inactive | inactive | inactive |  |  |  | 
NNCc1ccccc1 | inactive | inactive | inactive | inactive | inactive | inactive | inactive | inactive | inactive | inactive |  |  |  | 
O=c1[nH]oc2c1CCNC2 | inactive | inactive | inactive | inactive | inactive | inactive | inactive | inactive | inactive | inactive |  |  |  | 
C=C(Cl)CCl | inactive | inactive | inactive | inactive | inactive | inactive | inactive | inactive | inactive | inactive |  |  |  | 
O=P(O)(O)CN(CP(=O)(O)O)CP(=O)(O)O | inactive | inactive | inactive | inactive | inactive | inactive | inactive | inactive | inactive | inactive |  |  |  | 
C=CC1(C)OC(=O)N(c2cc(Cl)cc(Cl)c2)C1=O (stereo not given) | inactive | inactive | inactive | inactive | inactive | inactive | inactive | 43 µM (active) and inactive | inactive | inactive |  |  |  | 
CCC(=O)OC1(c2ccccc2)CCN(C)CC1 | inactive | inactive | inactive | inactive | inactive | inactive | inactive | inactive | inactive | inactive |  |  |  | 
C[C@H](CN1CCOCC1)C(C(=O)N1CCCC1)(c1ccccc1)c1ccccc1 | inactive | inactive | inactive | inactive | inactive | inactive | inactive | inactive | inactive | inactive |  |  |  | 
CCN[C@@H](C)Cc1ccccc1 | inactive | inactive | inactive | inactive | inactive | inactive | inactive | inactive | inactive | inactive |  |  |  | 
CCCCCCCCSC(=O)Oc1cc(Cl)nnc1-c1ccccc1 | inactive | inactive | inactive | inactive | inactive | inactive | inactive | inactive | inactive | inactive |  |  |  | 
c1ccc2c(c1)CCNC2 | inactive | inactive | inactive | inactive | inactive | inactive | inactive | inactive | inactive | inactive |  |  |  | 
O=C1CCCCC1Cl (stereo not given) | inactive | inactive | inactive | inactive | inactive | inactive | inactive | inactive | inactive | inactive |  |  |  | 
Cc1ccc(-c2nc3ccc(C)cn3c2CC(=O)N(C)C)cc1 | inactive | inactive | inactive | inactive | inactive | inactive | inactive | inactive | inactive | inactive |  |  |  | 
CCOC(=O)N(C)N=O | inactive | inactive | inactive | inactive | inactive | inactive | inactive | inactive | inactive | inactive |  |  |  | 
CCN(CCO)CCO | inactive | inactive | inactive | inactive | inactive | inactive | inactive | inactive | inactive | inactive |  |  |  | 
OCC(Cl)CCl (stereo not given) | inactive | inactive | inactive | inactive | inactive | inactive | inactive | inactive | inactive | inactive |  |  |  | 
N#CN=C1SCCN1Cc1ccc(Cl)nc1 | inactive | inactive | inactive | inactive | inactive | inactive | inactive | inactive | inactive | inactive |  |  |  | 
CN1COCN(Cc2cnc(Cl)s2)/C1=N\[N+](=O)[O-] | inactive | inactive | inactive | inactive | inactive | inactive | inactive | inactive | inactive | inactive |  |  |  | 
CCNc1nc(NCC)nc(SC)n1 | inactive | inactive | inactive | inactive | inactive | inactive | inactive | inactive | inactive | inactive |  |  |  | 
C#CC(C)(C)O | inactive | inactive | inactive | inactive | inactive | inactive | inactive | inactive | inactive | inactive |  |  |  | 
ClCCCCl | inactive | inactive | inactive | inactive | inactive | inactive | inactive | inactive | inactive | inactive |  |  |  | 
CC(Cc1ccccc1)NCCCCl (stereo not given) | inactive | inactive | inactive | inactive | inactive | inactive | inactive | inactive | inactive | inactive |  |  |  | 
C=CCc1cc(OC)c2c(c1)OCO2 | inactive | inactive | inactive | inactive | inactive | inactive | inactive | inactive | inactive | inactive |  |  |  | 
COc1cccc(C=O)c1 | inactive | inactive | inactive | inactive | inactive | inactive | inactive | inactive | inactive | inactive |  |  |  | 
